Giardia killer – Giardia lamblia killing; activity change, % at 7.66 µM, hits read low; Giardia lamblia trophozoite viability; actives 0.15% (n = 340,000); in the data active = activity change below about -80%; inconclusive = between about -30% and that limit;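 note: parasites exposed to compound for two days anaerobically before the ATP read; % is set by controls: 0 for no effect and ±100 for the full control effect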
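Media and compound were dispensed first, then trophozoites at 100 cells/well; plates sat 48 hrs at 37 deg C without oxygen before ATP luminescence reagent was added and read after 15-30 min at room temperature.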
HepG2 viability – kills HepG2 cells in TGF-b inhibitor counter-screen; HepG2 CAGA-GFP viability, ATP luminescence, 18 h; Potency, µM (doses to about 46.1 µM), for inactives: at the highest dose activity change, negative = cytotoxicity, actives largely listed as cytotoxic; actives 0.76% (n = 410,000); note: potency is the fitted concentration of half-maximal effect
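HepG2 CAGA-GFP cells (1000/well, DMEM with 1% FBS) received compound, then TGF-beta at 500 pg/mL final, and were incubated 18 hours at 37 degrees C. Viability was read by CellTiter-Glo luminescence. Media-only wells were set as complete cell-killing and DMSO as no toxicity.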
HT1080 IDH1KD tx – toxicity to HT-1080 IDH1 knockdown cells (counter line); AID 686971; HT-1080 IDH1 knockdown viability, ATP luminescence, 48 h; Potency, µM (top dose mostly 46.1 µM), for the others: at the top dose activity, negative = toxicity, actives largely listed as cytotoxic; actives 2% (n = 360,000);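 note: potency is the fitted concentration of half-maximal effect; 0% = DMSO wells and -100% = cell-free medium wells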
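% activity derives from luminescence (CellTiter-Glo), normalised to DMSO and no-cell wells. HT-1080-IDH1KD cells, 750/well, had 48 h compound exposure at 37 °C.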
HT1080-NT tox – kills 2HG-producing HT-1080-NT fibrosarcoma cells; HT-1080-NT fibrosarcoma viability, CellTiter-Glo ATP luminescence, 48 h; Potency, µM (series often up to 46.1 µM), without a hit: at the top dose activity, negative = less viability, most hits filed as cytotoxic; actives 1.6% (n = 360,000); AID 686970;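 note: NT is the 2HG producing partner of a matched IDH1 knockdown line; potency is the fitted concentration of half-maximal effect; 0% = DMSO-treated cells and -100% = media-only wells without cells; nearly all actives have a fitted effect of over 55% in size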
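Viability by CellTiter-Glo luminescence after 48 h compound exposure at 37C of HT-1080-NT cells (750/well, RPMI, 5% FBS). % activity scaled between DMSO wells and medium-only wells, then curve-fitted and categorized by curve class.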
IL1B secr inh – inflammasome signaling inhibition, IL-1 beta readout. THP-1 LPS/ATP IL-1B secretion, AlphaLISA, 16 h; hits give low values. activity change, % at 57.5 µM. actives 4.7% (n = 360,000); in the data active = activity change below about -50%; inconclusive = mostly about -30% to -49%; note: % is set by controls: 0 for no effect and ±100 for the full control effect
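THP-1 cells pretreated 1 hr with compounds (up to 57.5 uM final), then stimulated with LPS (250 ng/mL final) plus ATP (1.25 mM final); secreted IL-1B measured by AlphaLISA after 16 hr, decreased signal indicating inhibition.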
TGFb SMAD3 inh – TGF-b pathway inhibition | HepG2 CAGA-GFP TGF-b/SMAD3 reporter, GFP fluorescence, 18 h; TGF-beta stimulated, 500 pg/mL final | Potency, µM (highest dose often 46.1 µM), inactives show at the highest dose activity, negative = inhibition, hits mostly inhibitors | actives 1.2% (n = 410,000) | AID 588855; note: potency is the fitted concentration of half-maximal effect; % is set by controls: 0 for no effect and ±100 for the full control effect; nearly all actives have a fitted effect of over 65% in size
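HEPG2 CAGA-GFP reporter cells (1000/well, DMEM with 1% FBS) received compounds, then recombinant TGF-beta at 500 pg/mL final for 18 hours at 37 degrees C. Per-cell GFP summed per well was normalised to unstimulated and stimulated DMSO controls before curve fitting.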
Numbers without * were called inactive; u = inconclusive; x = not tested or not shown; ! = not confirmed by another sample. Only some compounds are listed: those with a hit (about 6.5% of all), similar ones and a draw of the others. Unless noted, calls come from the whole dose curve; as a rule, active = well fitted curve in the direction sought with a large enough effect; inconclusive = small, poorly fitted or top-dose-only effect, or another doubt; inactive = no such curve, though single readings can be large; an effect the other way counts as inactive or inconclusive.

SMILES	Giardia killer	HepG2 viability	HT1080 IDH1KD tx	HT1080-NT tox	IL1B secr inh	TGFb SMAD3 inh
CC1CCCN(c2ccc(C(=O)NCc3ccco3)cc2[N+](=O)[O-])C1 (stereo unspecified)	11.8	-21.2%	-19.7%	13.3%	-60.7*	7.9%
CNC(=O)Nc1cccc(-c2cc(-c3c(Cl)cccc3Cl)no2)c1	-6.8	-14.6%	u	-3.8%	-79.1*	u
COC(=O)Cc1nnc(SCC(=O)Nc2ccccc2)c2ccccc12	-5.5	-69.0%	-5.1%	5.4%	-62.7*	u
Cc1nc(N2CCN(Cc3ccc4c(c3)OCO4)CC2)c2oc3ccccc3c2n1	1.8	-14.9%	u	u	u	u
Cc1noc2ncnc(Oc3ccc4ccccc4c3)c12	-3.0	-50.9%	0.2%	8.7%	u	-1.6%
CN(C1=NC(=O)C(CC(=O)Nc2ccc(Br)cc2)S1)c1ccc(O)cc1 (stereo unspecified)	1.3	-48.2%	7.94µM*	u	0.0	u
CCN(CC)S(=O)(=O)c1ccc(NC(=O)CSc2cccc[n+]2[O-])cc1	-10.0	10µM*	9.8%	1.6%	0.8	12.8%
Cc1ccc(S(=O)(=O)N2CCC(C(=O)NC3CCCCCC3)CC2)cc1	7.7	-19.7%	-10.5%	-8.7%	-0.6	4.7%
O=C(Cc1cc(=O)[nH][nH]1)N/N=C/c1c(Cl)cccc1Cl	11.2	-41.4%	-0.3%	-7.7%	-100.0*!	-22.3%
O=[N+]([O-])c1ccc(SNc2ccccc2)c([N+](=O)[O-])c1	-9.7	-0.1%	-11.8%	-11.3%	-8.1	u
COc1ccc(CCN=C(C)C2=C(O)C(c3ccccc3)OC2=O)cc1OC (stereo unspecified)	-7.5	-7.9%	-19.5%	-18.5%	24.2	u
COc1cc(OC)cc(C(=O)Oc2ccc(/C=N/Nc3nc4ccccc4s3)cc2OC)c1	-21.3	-6.8%	-10.4%	-10.2%	-6.5	-3.5%
CCC(=O)N1CCCC1(C)C(=O)Nc1ccc(C)c(C)c1 (stereo unspecified)	x	3.8%	u	12.3%	188.8	-5.0%
O=C(c1ccc2c3n(nc2c1)-c1ccccc1CO3)N1CCCCC1	u	7.08µM*	23.1µM*	16.4µM*	-4.1	-11.1%
CCCn1c(SCC(=O)N2N=C3/C(=C/c4ccc(OC)cc4)CCCC3C2c2ccc(OC)cc2)n[nH]c1=O (stereo unspecified)	9.8	-64.8%	11.6µM*	7.31µM*	-25.4	12.6µM*
CC1=NOC(=O)/C1=C\c1ccc(-c2ccccc2Br)o1	-15.8	-108.7%	u	-9.6%	-96.4*	u
CCOC(=O)N1CCN(S(=O)(=O)c2ccc(OCC(=O)OC)c(Cl)c2)CC1	-17.0	-16.7%	9.9%	-2.6%	-91.3*	u
CCOC(=O)c1nc(NNC(=O)c2ccc([N+](=O)[O-])cc2)sc1C	0.5	-55.2%	7.31µM*	u	-6.9	u
CCOC(=O)c1sc(NC(=O)Cc2ccc(C)cc2)nc1C	4.4	-9.9%	6.8%	19.2%	-9.2	5.8%
Cc1cccc(C)c1NC(=S)N1CCCN(Cc2ccc(F)cc2)C1	11.0	-1.6%	-14.0%	-26.5%	-50.9*	-11.6%
CCO[C@H]1OC(C(=O)NCc2nc3ccccc3[nH]2)=C[C@@H](C2CC2)[C@@H]1CCCO	5.5	7.4%	2.06µM*	u	50.0	-20.7%
O=C(Cn1cnc2c(NC(=O)OCc3ccccc3)ncnc21)NCCN1CCOCC1	u	4.0%	1.5%	14.1%	17.9	6.7%
CCOC(=O)C1CCCN(CCc2ccccc2)C1 (stereo unspecified)	28.2	2.2%	6.1%	5.2%	-9.4	0.8%
O=C(Nc1ccccc1)N1CCc2c([nH]c3ccccc23)C1C(F)(F)F (stereo unspecified)	-5.4	-33.7%	-14.0%	u	-92.5*	u
Cn1c(N)c(C(=O)CSc2nc3ccccc3n2-c2ccccc2)c(=O)n(C)c1=O	-3.2	-17.2%	2.7%	-1.5%	7.0	6.2%
SMILES	Giardia killer	HepG2 viability	HT1080 IDH1KD tx	HT1080-NT tox	IL1B secr inh	TGFb SMAD3 inh
COc1ccccc1NC(=O)c1sc2ncn(CC(=O)Nc3ccccc3)c(=O)c2c1C	-2.3	1.1%	-2.9%	-4.9%	18.8	4.8%
CNC(=O)c1c(NC(=O)c2ccco2)sc2c1CCCC2	-0.8	1.0%	-1.5%	1.3%	-81.1*	-3.1%
Cc1ccc(NC(=O)C2CCCN(S(=O)(=O)c3c(C)noc3/C=C/N(C)C)C2)c(C)c1 (stereo unspecified)	18.5	-4.8%	-17.8%	-9.8%	-5.6	0.6%
Cc1ccc(NC(=O)C2CCCN(c3ncnc4c3nc3n4CCCCC3)C2)cc1Cl (stereo unspecified)	12.0	1.6%	u	-26.7%	32.6	u
Cc1[nH]c2ccccc2c1SCCNC(=O)c1ccc(Br)o1	6.9	-38.7%	-10.5%	-12.5%	-81.9*	u
CN(C)CCNC(=O)c1cccc(NS(=O)(=O)c2ccc(Cl)c(Cl)c2)c1	-4.1	3.4%	-17.8%	-22.3%	u	0.3%
CCC(C)NC(=O)Cn1c(-c2cccs2)cc2cc(Cl)ccc21 (stereo unspecified)	x	-7.0%	x	x	x	12.0%
COc1cccc(/C=C2/Sc3ccc(C(=O)NCCN4CCCC4)cc3NC2=O)c1	3.4	14.1µM*	-8.6%	-11.7%	u	u
CCN(CCCNC(=O)c1cc2c(=O)n(CC)c3ccccc3c2s1)c1ccccc1	x	-34.0%	x	x	x	u
Cc1noc(C)c1COC(=O)c1cccc(S(=O)(=O)N2CCCCCC2)c1	-20.7	-5.9%	20.6µM*	-10.4%	15.0	-0.5%
Oc1oc(-c2ccccc2)nc1C=Nc1ccccc1	5.5	-17.1%	22.6%	11.5%	-54.8*	u
COc1cccc(COC(=O)c2ccc3c(c2)NC(=O)C(C)S3)c1OC (stereo unspecified)	42.7	-27.3%	-6.9%	-0.1%	-15.6	-9.5%
COc1cc(/C=N/Nc2ccccc2[N+](=O)[O-])cc(OC)c1O	7.0	-2.5%	-21.9%	-19.3%	1.0	-6.0%
Cc1ccc(NC(=O)Cn2c(=O)oc3ccccc32)cc1C	0.0	9.2%	9.9%	12.3%	-8.5	14.1%
O=C(NCc1ccccc1Cl)NCc1noc2ccccc12	x	-18.1%	x	x	x	-24.0%
COc1ccc(C)cc1Cn1nnc2ccccc21	3.7	-14.6%	-1.2%	-2.7%	33.7	2.5%
CCC(=O)N1CCc2cc(S(=O)(=O)NC(Cc3ccccc3)C(=O)Nc3ccc(Cl)cc3)ccc21 (stereo unspecified)	x	-18.0%	x	x	x	u
COc1ccc(Nc2ncc(C(=O)N3CCN(c4ccc(OC)cc4)CC3)c3ccccc23)cc1	x	-38.9%	x	x	x	0.0%
